This is one part of a sample in which hits are shown more often than they occur.
STK33 inh: STK33 kinase inhibitors, primary screen, biochemical, luminescence, ADP-Glo, MBP substrate | Serine/threonine-protein kinase 33 (Homo sapiens), Q9BYT3 | inhibition, % at 12.5 µM | 0.44% of 27,000 active; in the data active = inhibition above about 20%
Target sequence (Q9BYT3 whole entry, looked up): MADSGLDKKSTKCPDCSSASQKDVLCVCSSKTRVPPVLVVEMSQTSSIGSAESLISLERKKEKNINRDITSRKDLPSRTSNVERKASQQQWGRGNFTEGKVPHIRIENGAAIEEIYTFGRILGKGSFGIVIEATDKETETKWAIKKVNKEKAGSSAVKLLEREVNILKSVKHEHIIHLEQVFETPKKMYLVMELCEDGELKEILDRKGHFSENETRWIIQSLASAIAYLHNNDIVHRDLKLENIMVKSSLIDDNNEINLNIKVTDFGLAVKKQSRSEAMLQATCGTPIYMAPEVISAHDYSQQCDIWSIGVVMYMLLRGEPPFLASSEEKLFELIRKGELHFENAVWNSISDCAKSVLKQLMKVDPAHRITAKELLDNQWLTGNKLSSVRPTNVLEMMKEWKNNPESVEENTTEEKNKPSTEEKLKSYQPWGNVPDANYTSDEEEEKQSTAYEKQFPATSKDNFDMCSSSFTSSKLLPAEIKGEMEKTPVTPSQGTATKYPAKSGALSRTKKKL
NOMO-1 viab: NOMO-1 AML cell viability reduction, primary screen, STK33 inhibitor project, CellTiter-Glo luminescence; 7.5% of 37,000 active; AID 2330, 2010; NOMO-1 AML viability, 72 h; inhibition, % (no concentration beside the values); in the data active = inhibition above about 80%
PD-1 reversal: activators reversing PD-1 mediated T-cell inhibition, primary screen, luminescence, primary human CD4 T cells, PD-L1 beads. CellTiter-Glo 96 h. activation, % (concentration not given with the values). 29,000 tested, under 10 active; call rule not given here;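 also: 0% = median vehicle wells and 100% = positive control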
An asterisk follows results filed as active; / = no result given.

SMILES	STK33 inh	NOMO-1 viab	PD-1 reversal
CCCCC(=O)/C=C/n1c(=S)oc2ccccc21	/	133.3*	0.0
COc1ccc(C2=NN(S(C)(=O)=O)C(c3ccccc3OC)C2)cc1 (stereo not given)	/	65.1	0.9
C[C@@H]1CN([C@H](C)CO)C(=O)Cc2cc(NC(=O)Nc3ccc(C(F)(F)F)cc3)ccc2O[C@@H]1CN(C)C(=O)Nc1cccc2ccccc12	-1.0	31.2	-3.6
CC1(C)Cc2nc3sc4c(SCC(=O)Nc5ccc(Cl)cc5)ncnc4c3cc2CO1	-0.4	-15.6	-1.0
C[C@@H]1CN([C@H](C)CO)C(=O)Cc2cc(NC(=O)Nc3ccc(C(F)(F)F)cc3)ccc2O[C@H]1CN(C)C	-0.5	-9.4	3.2
C[C@@H]1CN([C@@H](C)CO)C(=O)c2cc(NC(=O)Nc3ccc(C(F)(F)F)cc3)ccc2O[C@H]1CN(C)S(=O)(=O)c1ccc(Cl)cc1	/	93.2*	-1.1
COc1ccc(NC(=O)Nc2ccc3c(c2)C(=O)N([C@@H](C)CO)C[C@@H](C)[C@@H](CN(C)S(=O)(=O)c2ccccc2)O3)cc1	1.2	17.7	2.5
COc1cc(O)c(C(C)=O)c(OC)c1	3.9	22.7	/
C[C@@H]1CN([C@@H](C)CO)C(=O)c2cccc(NC(=O)c3ccc(-c4nccs4)cc3)c2O[C@@H]1CN(C)S(C)(=O)=O	/	-5.4	0.0
C[C@H](CO)N1C[C@H](C)[C@H](CN(C)Cc2ccc(Cl)c(Cl)c2)Oc2c(NC(=O)Nc3ccc(C(F)(F)F)cc3)cccc2C1=O	/	94.3*	-1.5
O=C(CSc1nnc(-c2ccc([N+](=O)[O-])cc2)n1-c1ccccc1)Nc1ccc(F)cc1	-1.3	15.6	-0.7
Cc1ccc(NC(=O)C(C)N(c2ccccc2)S(C)(=O)=O)cc1C (stereo not given)	-1.2	6.3	0.8
C[C@H]1CN([C@@H](C)CO)C(=O)Cc2cc(NC(=O)Nc3ccccc3)ccc2O[C@H]1CN(C)C(=O)Nc1ccc(F)cc1	3.7	-4.2	/
COC(=O)Nc1nc2ccc(C(=O)c3ccccc3)cc2[nH]1	9.2	109.6*	/
Cc1ccc(S(=O)(=O)Nc2cccc3c2O[C@@H](CN(C)Cc2ccc(C(=O)Nc4ccccc4N)cc2)[C@@H](C)CN([C@H](C)CO)C3=O)cc1	/	136.5*	-0.3
C[C@H]1CN([C@@H](C)CO)C(=O)Cc2cc(NC(=O)Cc3cn(C)c4ccccc34)ccc2O[C@H]1CN(C)Cc1ccc2c(c1)OCO2	4.3	26.1	-0.4
C[C@H](CO)N1C[C@H](C)[C@H](CN(C)C)Oc2ccc(NC(=O)Nc3cccc4ccccc34)cc2C1=O	2.7	5.2	1.2
COc1cccc(S(=O)(=O)N2CCCC2C(=O)O)c1 (stereo not given)	-5.3	5.5	1.5
C[C@@H]1CN([C@H](C)CO)C(=O)c2cc(NC(=O)Cc3cn(C)c4ccccc34)ccc2O[C@@H]1CN(C)CC1CC1	/	12.7	-0.2
Cc1ccc(C)c(OCC(=O)Nc2cccc(C(=O)O)c2C)c1	-0.2	35.9	/
C[C@H](CO)N1C[C@H](C)[C@H](CN(C)Cc2ccc(Cl)c(Cl)c2)Oc2ccc(NS(=O)(=O)c3ccc(Cl)cc3)cc2CC1=O	2.9	102.1*	1.1
Oc1ccc(/C=N/c2nccs2)cc1	/	-4.2	-1.5
COc1ccc(NC(=O)N(C)C[C@@H]2Oc3c(NC(=O)Nc4ccc(F)cc4)cccc3C(=O)N([C@@H](C)CO)C[C@H]2C)cc1	/	-4.8	/
Cc1cc(NC(=O)CN(c2cccc(Cl)c2)S(C)(=O)=O)ccc1Br	0.3	/	/
O=C(Oc1cccc2ccccc12)c1ccccc1	/	40.2	-1.2
SMILES	STK33 inh	NOMO-1 viab	PD-1 reversal
C[C@@H]1CN([C@H](C)CO)C(=O)CCCn2nncc2CO[C@@H]1CN(C)C(=O)Nc1ccc2c(c1)OCCO2	13.3	/	/
CCn1c(SCC(=O)c2ccc(F)cc2)nnc1-c1cccc([N+](=O)[O-])c1	5.6	41.8	-0.8
COc1ccc(NC(=O)N(C)C[C@@H]2Oc3c(NC(=O)Nc4cccc5ccccc45)cccc3C(=O)N([C@@H](C)CO)C[C@@H]2C)cc1	/	53.5	-5.9
CC(C)N(C(=O)Cn1c(-c2ccco2)nc2ccccc21)c1ccccc1	-0.9	24.2	-4.6
COC(=O)Nc1nc2ccc(C(=O)c3cccs3)cc2[nH]1	22.1*	94.2*	-22.6
C[C@@H]1CN([C@H](C)CO)C(=O)Cc2cc(NS(=O)(=O)c3ccc(Cl)cc3)ccc2O[C@@H]1CN(C)Cc1ccc(Cl)c(Cl)c1	2.5	116.7*	-3.4
C[C@@H]1CN([C@@H](C)CO)C(=O)c2cccc(NC(=O)C3CCCCC3)c2O[C@H]1CN(C)Cc1ccc(C(F)(F)F)cc1	/	105.3*	-2.2
COc1ccc(CN(C)C[C@@H]2Oc3c(NC(=O)Nc4ccc(F)cc4)cccc3C(=O)N([C@H](C)CO)C[C@H]2C)cc1	/	94.2*	-5.0
COc1ccc(CN(C)C[C@@H]2Oc3ccc(NC(=O)Nc4ccc5c(c4)OCO5)cc3C(=O)N([C@H](C)CO)C[C@H]2C)cc1	/	16.4	-0.4
C[C@H]1CN([C@@H](C)CO)C(=O)c2cccc(NC(=O)C3CC3)c2O[C@@H]1CN(C)C(=O)NC1CCCCC1	/	18.3	/
C[C@H]1CN([C@@H](C)CO)C(=O)c2cc(N(C)C)ccc2O[C@H]1CN(C)Cc1ccncc1	-0.1	-3.4	-1.1
C[C@@H]1CN([C@H](C)CO)C(=O)Cc2cc(NC(=O)Cn3cnnn3)ccc2O[C@H]1CN(C)Cc1ccc(C(=O)O)cc1	-2.8	-6.7	/
C[C@@H]1CN([C@@H](C)CO)C(=O)Cc2cc(NC(=O)c3ccncc3)ccc2O[C@@H]1CN(C)Cc1ccc(C(=O)Nc2ccccc2N)cc1	/	64.7	0.7
C[C@@H]1CN([C@H](C)CO)C(=O)Cc2cc(NC(=O)Cc3cn(C)c4ccccc34)ccc2O[C@@H]1CN(C)Cc1ccc(Cl)c(Cl)c1	0.6	95.2*	-2.6

Screening results as filed in PubChem.
